# Source: PubChem (ICCB-Longwood Screening Facility, Harvard Medical School)
# Mtb MbtI inh = MbtI salicylate synthase inhibition; purified MbtI enzyme, fluorescence intensity read-out; inhibition, % (test concentration not listed); hit rate 0.89% among 100,000; in the data active = inhibition mostly above about 56%, no sharp cut-off; inactive = mostly below about 77%
# AID504770 = E. coli YBA685 growth inhibition, screen for V. cholerae RctB inhibitors; E. coli YBA685 rctB-dependent plasmid, OD600 growth, 3 h; stronger effect = lower value; hit rate 0.27% among 130,000; z-score (test concentration not listed); in the data active = z-score below about -2, passing the limit was not always enough
# MenB inh = inhibitors of Mycobacterium tuberculosis MenB enzyme; P9WNP5; AID 540299; hit rate 0.43% among 100,000; MenB enzyme assay, absorbance read-out; inhibition, % (test concentration not listed); in the data active = inhibition above about 21%, passing the limit was not always enough
# Polio RdRp inh = inhibitors of poliovirus RNA polymerase binding and polymerization | % elongation, % (compound at 16.7 µg/mL) | hit rate 0.66% among 150,000 | poliovirus polymerase elongation, fluorescence polarization; stronger effect = lower value | P03300; in the data active = % elongation below about 90%
# Target sequence (P03300 1749-2209 limits assumed): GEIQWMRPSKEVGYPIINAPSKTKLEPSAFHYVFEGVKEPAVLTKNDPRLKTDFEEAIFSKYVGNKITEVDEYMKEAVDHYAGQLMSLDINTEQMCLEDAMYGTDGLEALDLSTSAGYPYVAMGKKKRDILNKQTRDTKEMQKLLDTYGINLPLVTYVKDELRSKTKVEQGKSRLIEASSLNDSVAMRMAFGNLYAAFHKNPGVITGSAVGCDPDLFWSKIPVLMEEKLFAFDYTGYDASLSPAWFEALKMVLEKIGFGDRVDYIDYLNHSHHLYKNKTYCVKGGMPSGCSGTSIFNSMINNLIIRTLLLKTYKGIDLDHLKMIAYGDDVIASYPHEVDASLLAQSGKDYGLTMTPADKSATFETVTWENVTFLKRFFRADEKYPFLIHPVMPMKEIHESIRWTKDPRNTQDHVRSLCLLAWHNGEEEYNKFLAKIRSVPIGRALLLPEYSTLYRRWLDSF
# Numbers stand for hits; i = inactive; nt = not tested or not shown. The list is not random: actives were taken first. Their share in the collection is about 1.4%.
SMILES,Mtb MbtI inh,AID504770,MenB inh,Polio RdRp inh
CCOc1ccc(-n2c(=O)c3c4c(sc3n(Cc3cccnc3)c2=O)CCC4)cc1,nt,i,nt,nt
CCCn1cnc2c1c(=O)[nH]c(=O)n2C,nt,-3.7,nt,nt
CCc1ccc(N2C(=O)CC(Sc3nnc(N)s3)C2=O)cc1 (stereo not drawn),100.8,i,i,i
Clc1ccc(-c2noc3ncnc(NC4CCCC4)c23)cc1,i,i,i,i
O=C(NCc1ccccc1)N1CCCCC1,i,i,i,i
Cc1nnc2c(Nc3ccccc3I)nc3nonc3n12,i,-2.75,i,i
O=c1[nH]c(CN2CCN(Cc3ccccc3)CC2)nc2ccccc12,i,i,i,i
O=C1/C(=C\c2ccc(Br)o2)CC/C1=C/c1ccc(Br)o1,i,i,i,43.0
CCOC(=O)c1c(NC(=O)c2cc(C)on2)sc(C)c1C,nt,nt,nt,78.0
CC1CCN(CCCNC(=O)c2cn(C)c3ccc(S(=O)(=O)N(C)C4CCCCC4)cc3c2=O)CC1,nt,nt,nt,i
CCOC(=O)NC(=S)c1ccc(OC)cc1,78,i,i,82
O=C(COC(=O)c1ccc2c(c1)NC(=O)CS2)NCc1cccs1,i,i,i,11
Oc1c(Br)cc(CN2CCCCC2)c2cccnc12,i,i,nt,nt
Cc1ccc(C(=O)NCc2ccc3c(c2)cc(C)n3C)cc1,i,i,i,i
Brc1ccc(-c2csc(NN=C3CCCC3)n2)cc1,80,i,i,i
Cc1ccsc1C(=O)OCC1CCCO1 (stereo not drawn),i,i,nt,i
Cc1cc(C)c2c(=O)n(-c3ccccc3)[nH]c2n1,52,i,i,i
Cc1c(-c2ccnc(N)n2)cnn1-c1ccccc1,nt,i,nt,nt
Cc1cccc(N2C(=O)CC(Sc3nccc(C)n3)C2=O)c1 (stereo not drawn),63.2,i,i,i
Cc1nn(-c2ccccc2)c2c1C=Nc1cc(Cl)ccc1O2,i,i,i,i
COc1ccc2[nH]cc(C(=O)CSc3nnc(-c4ccoc4)c(-c4ccoc4)n3)c2c1,75.4,i,i,i
COc1ccc(CN(C)S(=O)(=O)c2cn(C)c(=O)n(C)c2=O)cc1OC,i,i,i,i
N#Cc1c(N)[n+]([O-])c2ccccc2[n+]1[O-],i,-4.4,i,i
O=C(Nc1ccccc1)Nc1ccc2snnc2c1,i,-2.6,i,i
COc1ccc(CCNC(=O)c2c(Cl)nc3sccn23)cc1,i,i,nt,i
SMILES,Mtb MbtI inh,AID504770,MenB inh,Polio RdRp inh
COC(=O)Cc1[nH]n(-c2nc3ccccc3s2)c(=O)c1C(C)=O,nt,i,i,i
Cc1ccc(S(=O)(=O)N(C)C)cc1,i,i,nt,i
O=C1CC(CSc2ccc(Cl)cc2)=NN1c1nc2ccccc2s1,i,i,i,i
O=C(Nc1ccc2c(c1)COC2=O)c1cccc(Cl)c1,i,i,i,i
CC(=O)NC1=CC(=O)c2nonc2C1=O,i,-9.2,nt,nt
COC(=O)C(C)n1nnc2sc(-c3ccccc3)cc2c1=O (stereo not drawn),nt,nt,nt,i
O=C(O)c1cc2cc(Cl)ccc2o1,i,i,i,i
CNC(=O)c1c(C)[nH]c(=S)c(C#N)c1-c1ccco1,99,i,i,i
Cc1cc(C)c(S(=O)(=O)N(CCC(C)C)S(=O)(=O)c2ccccc2C#N)c(C)c1,i,-4.05,i,i
CCc1ccc2c(CC(=O)N(C)Cc3ccccc3OC)coc2c1,i,i,i,i
CCCCNS(=O)(=O)c1ccc2[nH]c(=S)[nH]c2c1,i,i,i,88
C[N+]1=C(/C=C/Nc2ccccc2)SCC1,i,i,i,i
N#CC1=C(S)NC(=O)C(C#N)C12CCCCC2 (stereo not drawn),91,i,i,i
O=C1c2ccccc2C(=O)C2(O)OCCOC12O (stereo not drawn),i,i,i,90.0
Cc1cc(NCCN2CCCCC2)c2ccc3ccccc3c2n1,i,i,i,69
CC(C)(C)/C(O)=C/c1nc2ccccc2oc1=O,i,i,64,i
O=C(NC1=NCCS1)c1ccc2c(c1)OCO2,i,i,nt,nt
COc1cc(OC)cc(C(=O)N2CCC(C(=O)NCCc3ccccc3)CC2)c1,i,i,47.9,i
Cc1noc(C)c1CSc1ccccc1C(=O)OC(C)C(=O)N1CCOCC1 (stereo not drawn),i,i,i,i
COc1ccc(OCCSc2nc3ccccc3n2CC(=O)N2CCOCC2)cc1,nt,nt,nt,i
Cn1cnc2sc3c(c2c1=O)CCCC3,i,i,i,i
O=C(N/N=C/c1ccc(O)c(O)c1O)c1cccc(S(=O)(=O)Nc2ccccc2Cl)c1,55,i,i,i
O=C1c2ccccc2C(=O)N1CCSc1ccccc1,i,i,i,i
CCn1cc(C(=O)N2CCN(c3ccc(F)cc3)CC2)c(=O)c2cc(S(=O)(=O)N(C)C3CCCCC3)ccc21,nt,nt,nt,i
O=Nc1c(O)[nH]c2cc3c(cc12)OCCO3,i,i,i,86
COc1ccc(C(=O)Nc2nc3c(s2)CCc2cc(OC)ccc2-3)cc1,nt,nt,nt,80
NCCS,51,i,i,i
C=CCSc1nnc(CCc2nnc(SCC=C)n2-c2ccccc2)n1-c1ccccc1,i,i,i,i
